This is an account of results in ChEMBL document CHEMBL4513135, “CO-ADD screening of IQOG CSIS (Spain) compounds”.

As a reminder, the Inhibition is the relative decrease from the control value, in per cent.

In assay [1] the test system is Klebsiella pneumoniae. To be noted: Concentration 32 ug.mL-1; ASSAY_TEST Inhibition of Bacterial Growth; detection method Absorption (OD600); MEDIA CAMHB; plate type 384well; NBS; CORNING #3640; time 18 hr.
The test system of assay [2] is Candida albicans. The settings on record: 32 ug/mL.
For assay [3], the system named is Cryptococcus neoformans. The settings on record: Concentration 32 ug.mL-1; ASSAY_TEST Inhibition of Fungal Growth; detection method Resazurin; Absorption (OD600-OD570); plate type 384well; NBS; CORNING #3640. (In general: Alamar Blue is a resazurin reagent that responds to reducing activity.)

The structures appear in SMILES notation. Measured potencies and affinities stand elsewhere.

As to `CC1Cc2c(nc3c(c2N)CCCC3)NC1=O` (stereo not given), the Inhibition was 17.01% in assay [1], 1.73% in assay [2] and -61.31% in assay [3].

As to `N#Cc1c(-c2ccccc2)c2ccc3ccccc3c2oc1=O`, the Inhibition in assay [1] is 8.94%; in assay [2] it was 3.25%; in assay [3], -60.47%.

On to `NOC(=O)C1CCN(Cc2ccccc2)CC1`, for which the Inhibition in assay [1] is 4.34%; in assay [2], 1.62%; in assay [3], -5.93%.

Turning to `Cn1ccnc1C1C2=C(CC(C)(C)CC2=O)Oc2nc3c(c(N)c21)CCCC3` (stereo not given), the Inhibition in assay [1] is 9.51%; in assay [2], 1.3%; in assay [3] it was -60.42%.

As for `OCc1cc2ccccc2[nH]1`, the Inhibition in assay [1] was 6.48%; in assay [2], 2.35%; in assay [3], -4.31%.

Take `N#CC1(Br)C(=NBr)Oc2ccc3ccccc3c2C1c1ccccc1[N+](=O)[O-]` (stereo not given): the Inhibition in assay [1] was 5.57%; in assay [2], 4.94%; in assay [3], -80.32%.

`COc1ccc(C2C(C#N)=C(N)Oc3ccc4ccccc4c32)cc1OC` (stereo not given): the Inhibition in assay [1] was 12.8%; in assay [2], 5.6%; in assay [3] it was -62.6%.

With `CCOc1nc2nc(C)c(C=C3CCN(Cc4ccccc4)CC3)cc2c(-c2ccccc2)c1C#N`, the Inhibition is 20.16% in assay [1], 2.44% in assay [2] and -63.91% in assay [3].

As to `COc1ccc(C2c3c(ccc4ccccc34)OC(=N)C2(Br)C#N)cc1` (stereo not given), the results for the Inhibition in assay [1], in assay [2] and in assay [3] were 10.22%, 17.9% and -84.01%, respectively.

Turning to `CCOC(=O)c1cc2ccccc2[nH]1`, the figures for the Inhibition in assay [1], in assay [2] and in assay [3] were 16.5%, 2.42% and -5.94%, respectively.

For `N#C/C(=C\c1ccccc1Cl)C(=O)c1ccccc1`, the Inhibition in assay [1] was 13.98%; in assay [2], 10.6%; in assay [3] it was -6.26%.

As for `O=C1OC(c2ccc([N+](=O)[O-])cc2)=NC1=Cc1ccccc1`, the Inhibition was 6.09% in assay [1], 1.83% in assay [2] and -5.52% in assay [3].

As to `O=C(N/N=C/c1c[nH]c2ccccc12)c1cc2ccccc2[nH]1`, the results for the Inhibition in assay [1], in assay [2] and in assay [3] were 11.64%, 0.51% and -6.47%, respectively.

Turning to `CCOC(=O)/C(C#N)=C\c1ccc(Cl)cc1`, the Inhibition is 4.33% in assay [1], -0.09% in assay [2] and -5.03% in assay [3].

Regarding `O=C(N/N=C/c1c[nH]c2ccccc12)C(c1ccccc1)c1ccccc1`, the Inhibition in assay [1] was 10.97%; in assay [2], 1.46%; in assay [3] it was -1.94%.

As for `CC1=NC(=Cc2ccc([N+](=O)[O-])cc2)C(=O)O1`, the Inhibition was -0.23% in assay [1], -0.54% in assay [2] and -1.41% in assay [3].

Regarding `COc1ccc(C2c3c(nc4c(c3N)CCCC4)Oc3ccc4ccccc4c32)c(OC)c1` (stereo not given), the Inhibition is 6.37% in assay [1], 10.9% in assay [2] and 16.32% in assay [3].

In the case of `N#Cc1c(N)nc(Cl)c(C#N)c1-c1ccccc1`, the Inhibition was 1.22% in assay [1], 6.28% in assay [2] and -2.34% in assay [3].

Regarding `Cc1ccc2nc(Cl)c(/C=N/NCc3ccccc3)cc2c1`, the Inhibition in assay [1] is 7.66%; in assay [2], 14.7%; in assay [3], -3.59%.

Turning to `O=C(N/N=C/c1cccc(Cl)c1)c1cc2ccccc2[nH]1`, the figures for the Inhibition in assay [1], in assay [2] and in assay [3] were -14.42%, -0.35% and -2.87%, respectively.

Turning to `Cc1[nH]c2ccc(OCc3ccccc3)cc2c1C(=O)NN`, the Inhibition in assay [1] is 5.83%; in assay [2], 1.23%; in assay [3], -5.65%.

Turning to `O=C(N/N=C/c1ccc(Cl)cc1)c1cc2ccccc2[nH]1`, the Inhibition in assay [1] is -19.43%; in assay [2] it was 3.28%; in assay [3], -0.9%.

In the case of `C#CCNc1ncc(C#N)c(N)n1`, the figures for the Inhibition in assay [1], in assay [2] and in assay [3] were 3.55%, 2.29% and -34.7%, respectively.

For the compound `COc1ccc(C2C(C#N)=C(Cl)Oc3c2ccc2ccccc32)cc1OC` (stereo not given), the Inhibition is -4.48% in assay [1], 18.1% in assay [2] and -55.36% in assay [3].

On to `O=Cc1ccc(OCCO[N+](=O)[O-])cc1`, for which the Inhibition in assay [1] was 8.5%; in assay [2] it was 5.46%; in assay [3] it was -2.32%.

Take `Cc1ccc(C(O)SNNc2nc(C)nc3c2c(C)nn3-c2ccccc2)cc1` (stereo not given): the Inhibition is 11.05% in assay [1], -0.04% in assay [2] and -5.24% in assay [3].

With `COc1ccc2c(c1)cc(/C=C/[N+](=O)[O-])n2C`, the Inhibition in assay [1] worked out at 9.01%; in assay [2], 2.82%; in assay [3], 4.17%.

For the compound `CCCC(=O)NCc1c(-c2ccc(Cl)cc2)nc2ccccn12`, the Inhibition in assay [1] was -10.71%; in assay [2], 1.27%; in assay [3], -9.45%.

With `Cc1ccc(CNNC(=O)c2cc3ccccc3n2C)cc1`, the Inhibition in assay [1] is -14.45%; in assay [2], 1.69%; in assay [3] it was -0.2%.

In the case of `N#Cc1cc(C#N)c(NCc2ccccc2)nc1N`, the figures for the Inhibition in assay [1], in assay [2] and in assay [3] were -14.3%, 1.7% and 5.02%, respectively.

Regarding `Nc1c2c(nc3c1C(c1ccc([N+](=O)[O-])cc1)c1ccc4ccccc4c1O3)CCCC2` (stereo not given), the Inhibition was -17.7% in assay [1], -1.86% in assay [2] and -5.85% in assay [3].

`CC(=O)Oc1ccc(C=C2N=C(C)OC2=O)cc1`: the Inhibition in assay [1] was 7.96%; in assay [2] it was -1%; in assay [3] it was -2.97%.

Turning to `CN(C)c1cccc(C(=O)c2cccc(N(C)C)c2)c1`, the Inhibition in assay [1] was 6.77%; in assay [2], -0.28%; in assay [3], -8.01%.

`CC(=O)N1CC(=O)NC1=S`: the figures for the Inhibition in assay [1], in assay [2] and in assay [3] were 17.26%, 1.1% and 1.05%, respectively.

As for `CCOc1nc2nc(CCc3ccccc3)ccc2c(-c2ccccc2)c1C#N`, the Inhibition is 1.47% in assay [1], 7.93% in assay [2] and -42.89% in assay [3].
